From the antibiotic and cytotoxicity screens of Wong et al. (2023) come the findings set out here.

Screen size: about 39,000 compounds; about 1,500 (3.8%) were called active. This is one part of a sample in which actives are shown more often than they occur.

The test system of the assay is HSkMC (human skeletal muscle cells). Kind of assay: cytotoxicity call (relative viability < 0.9). Conditions: 10 µM.
As for `COC(=O)C1=CO[C@@H](O[C@@H]2O[C@H](CO)[C@@H](O)[C@H](O)[C@H]2O)/C(=C\CO)[C@@H]1CC(=O)OCCc1ccc(O)cc1`, the cytotoxicity call is “inactive”. Regarding `C=C(C)CCn1cccc1C(C)=O`, the cytotoxicity call was “inactive”. Take `COCc1cn(CC[C@@H]2CC[C@@H](NC(=O)CCN3CCCCC3)[C@@H](CO)O2)nn1`: the cytotoxicity call is “inactive”. In the case of `COc1ccc(S(=O)(=O)Nc2ccc3c(c2)C(=O)N([C@@H](C)CO)C[C@H](C)[C@H](CN(C)S(=O)(=O)c2cn(C)cn2)OCCCC[C@@H](C)O3)cc1`, the cytotoxicity call was “inactive”. In the case of `Cc1noc(C)c1NC(=O)Nc1ccc2c(c1)C(=O)N([C@H](C)CO)C[C@H](C)[C@H](CN(C)C(=O)Nc1ccccc1)OCCCC[C@@H](C)O2`, the cytotoxicity call was “inactive”. The value for `C[C@@H]1CN([C@H](C)CO)C(=O)c2ccccc2-c2ccccc2CO[C@@H]1CN(C)C(=O)Nc1cccc(C(F)(F)F)c1` was “inactive”; that for `COc1ccc(S(=O)(=O)N(C)C[C@H]2Oc3c(NC(=O)c4cc(C)nn4C)cccc3C(=O)N([C@H](C)CO)C[C@@H]2C)cc1` was “inactive”; that for `C[C@H](CO)N1C[C@H](C)[C@@H](CN(C)Cc2ccc(Oc3ccccc3)cc2)Oc2ccc(NS(=O)(=O)c3ccccc3)cc2C1=O` was “inactive”. For `C[C@@H]1CCCCO[C@@H](CN(C)S(=O)(=O)c2cccs2)[C@H](C)CN([C@@H](C)CO)C(=O)c2cc(NC(=O)Nc3cccc4ccccc34)ccc2O1`, the cytotoxicity call was “inactive”.

Regarding `CC(C)NC(=O)Nc1ccc2c(c1)C(=O)N([C@@H](C)CO)C[C@@H](C)[C@H](CN(C)Cc1ccc(Cl)c(Cl)c1)OCCCC[C@@H](C)O2`, the cytotoxicity call is “inactive”.

With `C[C@H](CO)N1C[C@H](C)[C@H](CN(C)Cc2ccc(-c3ccccc3)cc2)Oc2ccc(NC(=O)Nc3cccc4ccccc34)cc2C1=O`, the cytotoxicity call is “active”. With `Cc1noc(C)c1NC(=O)Nc1ccc2c(c1)C(=O)N([C@@H](C)CO)C[C@H](C)[C@@H](CN(C)Cc1ccc(C(=O)Nc3ccccc3N)cc1)O2`, the cytotoxicity call was “inactive”. To `C[C@@H]1CN([C@H](C)CO)S(=O)(=O)c2ccc(-c3cncnc3)cc2O[C@@H]1CN(C)C(=O)C1CCCCC1` belongs “inactive”. Take `C[C@H]1CN([C@@H](C)CO)C(=O)Cc2cc(NC(=O)Nc3cccc4ccccc34)ccc2O[C@@H]1CN(C)CC1CCCCC1`: the cytotoxicity call was “active”. For `COc1ccc(cc1)CN1CC[C@]2(CC1)CN([C@@H](CO)c1[nH]c3cc(ccc3c12)OC)C(=O)CN(C)C`, the cytotoxicity call is “inactive”. Regarding `C[C@H]1CN([C@@H](C)CO)C(=O)c2cc(NC(=O)Nc3ccc(C(F)(F)F)cc3)ccc2O[C@H]1CN(C)Cc1ccc2c(c1)OCO2`, the cytotoxicity call was “inactive”. With `Nc1nc(Cl)nc2c1ncn2[C@@H]1O[C@H](CO)[C@@H](O)[C@H]1O`, the cytotoxicity call is “inactive”.

With `Cc1cc(C(=O)Nc2cccc3c2O[C@H](CN(C)C(=O)Nc2ccc4c(c2)OCO4)[C@@H](C)CN([C@H](C)CO)C3=O)n(C)n1`, the cytotoxicity call was “inactive”. For the compound `C[C@@H]1CN([C@H](C)CO)C(=O)Cc2cc(NC(=O)Nc3ccc(C(F)(F)F)cc3)ccc2O[C@@H]1CN(C)CC1CCCCC1`, the cytotoxicity call was “active”. To `CC=Cc1ccc2n(c1=O)C[C@H]1[C@H](CO)[C@@H](C(=O)NCCc3cn(C)cn3)[C@@H]2N1C(=O)C1CC1` belongs “inactive”; to `C[C@H](CO)N1C[C@H](C)[C@@H](CN(C)Cc2ccc(-c3ccccc3)cc2)Oc2c(NC(=O)CCCCCC(=O)Nc3ccccc3N)cccc2C1=O`, “inactive”. The value for `O=C(Nc1ccc(-c2nc3ccc(NC(=O)c4ccccc4[N+](=O)[O-])cc3[nH]2)cc1)c1ccccc1[N+](=O)[O-]` was “inactive”; that for `COCC#Cc1ccc2c(c1)O[C@@H](CN(C)C(=O)C1CCOCC1)[C@H](C)CN([C@@H](C)CO)S2(=O)=O` was “inactive”.

Turning to `CO[C@@H]1CN(C)C(=O)c2cc(NS(C)(=O)=O)ccc2OC[C@@H](C)N(C(=O)CN(C)C)C[C@@H]1C`, the cytotoxicity call was “inactive”. In the case of `COc1ccc2c3c([nH]c2c1)[C@@H](CO)N(Cc1ccc(cc1)Cl)C[C@]13CCN(CCc2ccccc2)CC1`, the cytotoxicity call is “active”. On to `C[C@H]1CCCCO[C@H](CN(C)Cc2ccc(C(F)(F)F)cc2)[C@@H](C)CN([C@@H](C)CO)C(=O)c2cc(N(C)C)ccc2O1`, for which the cytotoxicity call was “inactive”. Regarding `C[C@@H]1CN([C@@H](C)CO)C(=O)Cc2cc(NC(=O)Nc3ccc(F)cc3)ccc2O[C@@H]1CN(C)CC1CCCCC1`, the cytotoxicity call was “inactive”. `Cc1ccc(C(=O)Nc2cccc(C(F)(F)F)c2)cc1Nc1nc(-c2cccnc2)nc2c1cnn2C`: the cytotoxicity call is “inactive”. As to `C[C@@H]1CCCCO[C@H](CN(C)Cc2ccccc2)[C@H](C)CN([C@@H](C)CO)C(=O)c2cc(NC(=O)c3ccccc3)ccc2O1`, the cytotoxicity call was “inactive”. As to `COc1ccc2c3c([nH]c2c1)[C@@H](CO)N(C[C@]13CCN(CC1)Cc1ccccc1F)S(=O)(=O)c1cn(cn1)C`, the cytotoxicity call was “inactive”. In the case of `C[C@@H](O)Cn1cnc2c1c(=O)n(C)c(=O)n2C`, the cytotoxicity call is “inactive”.

As to `COc1ccc2c3c(n(c2c1)C)[C@@H](CO)N(CC1CCOCC1)C[C@]13CCN(CC1)C(=O)c1cnccn1`, the cytotoxicity call was “inactive”. In the case of `O=C(C[C@H]1CC[C@H]2[C@@H](COC[C@@H](O)CN2C(=O)c2ccc3c(c2)OCO3)O1)NCCN1CCCC1`, the cytotoxicity call is “inactive”. Turning to `Cc1noc(C)c1S(=O)(=O)Nc1ccc2c(c1)C(=O)N([C@H](C)CO)C[C@H](C)[C@H](CN(C)Cc1ccc(Cl)c(Cl)c1)OCCCC[C@@H](C)O2`, the cytotoxicity call is “inactive”.

Take `COc1cc(N2CCC(N(C)C)CC2)ccc1Nc1ncc(Cl)c(Nc2ccccc2P(C)(C)=O)n1`: the cytotoxicity call was “active”.

As to `C[C@@H]1CCCCO[C@@H](CN(C)Cc2ccccc2)[C@@H](C)CN([C@@H](C)CO)C(=O)c2cc(NC(=O)Nc3cccc4ccccc34)ccc2O1`, the cytotoxicity call is “inactive”.

With `COc1ccc(CN(C)C[C@@H]2Oc3ccc(NC(=O)Nc4cccc5ccccc45)cc3CC(=O)N([C@H](C)CO)C[C@@H]2C)cc1`, the cytotoxicity call was “inactive”.

Take `Cc1ccc(S(=O)(=O)N(C)C[C@@H]2Oc3ccc(NC(=O)CCCN(C)C)cc3CC(=O)N([C@@H](C)CO)C[C@H]2C)cc1`: the cytotoxicity call was “inactive”.

Consider `NC1CCN(C(=O)N2CCCC2)CC1`, for which the cytotoxicity call is “inactive”. As for `O=C(O)CN(CC(=O)O)Cc1cc2c(-c3ccccc3C(=O)O)c3cc(CN(CC(=O)O)CC(=O)O)c(=O)cc-3oc2cc1O`, the cytotoxicity call is “inactive”.

In the case of `C[C@@H]1CN([C@H](C)CO)C(=O)Cc2cc(NC(=O)CCCCCC(=O)Nc3ccccc3N)ccc2O[C@@H]1CN(C)Cc1ccc(Oc2ccccc2)cc1`, the cytotoxicity call is “active”.

`Cc1ccc(S(=O)(=O)Nc2ccc3c(c2)C(=O)N([C@@H](C)CO)C[C@H](C)[C@H](CN(C)Cc2ccc(Oc4ccccc4)cc2)O3)cc1`: the cytotoxicity call was “inactive”. Consider `O=C(C[C@@H]1CC=CC[C@@H](NC(=O)OCC2c3ccccc3-c3ccccc32)C(=O)OC[C@@H](Cc2ccccc2)NC1=O)N[C@@H](CO)Cc1ccccc1`, for which the cytotoxicity call is “inactive”. For `C[C@H]1CN([C@@H](C)CO)C(=O)Cc2cc(NC(=O)Nc3ccccc3)ccc2O[C@@H]1CN(C)Cc1ccc(Oc2ccccc2)cc1`, the cytotoxicity call is “active”. Regarding `O=C1[C@H]2C=NN[C@@H]2C(=O)N1Cc1ccccc1`, the cytotoxicity call is “inactive”. For the compound `Cc1ccc(C(=O)N(CCCN)[C@@H](c2nc3cc(Cl)ccc3c(=O)n2Cc2ccccc2)C(C)C)cc1`, the cytotoxicity call was “active”. Turning to `Cc1cc(C)c(/N=c2\scc(C)n2Cc2ccccc2)c(C)c1`, the cytotoxicity call is “inactive”. Regarding `C[C@H](CO)N1C[C@H](C)[C@@H](CN(C)C(=O)Nc2cccc3ccccc23)Oc2ccc(NC(=O)Nc3ccc4c(c3)OCO4)cc2CC1=O`, the cytotoxicity call is “active”. On to `COC(=O)CN1C(=O)COc2ccc(C)cc21`, for which the cytotoxicity call is “inactive”. On to `CC(C)OC(=O)c1nnc(N)[nH]1`, for which the cytotoxicity call was “inactive”. On to `C[C@H]1CN([C@@H](C)CO)C(=O)c2cccc(NC(=O)c3ccc(-c4nccs4)cc3)c2O[C@@H]1CN(C)Cc1ccccc1`, for which the cytotoxicity call is “inactive”. Take `C[C@H](CO)N1C[C@H](C)[C@H](CN(C)CC2CCCCC2)Oc2ccc(NC(=O)Nc3ccc(F)cc3)cc2CC1=O`: the cytotoxicity call was “inactive”. Consider `COc1ccc(S(=O)(=O)N(C)C[C@@H]2Oc3ccc(NC(=O)c4ccncc4)cc3C(=O)N([C@@H](C)CO)C[C@H]2C)cc1`, for which the cytotoxicity call is “inactive”. As for `CCOC(=O)c1c(CN2CCN(Cc3ccccc3)CC2)n(-c2ccccc2)c2cc(Br)c(OC)cc12`, the cytotoxicity call is “inactive”.

For `C[C@@H]1CN([C@@H](C)CO)C(=O)c2cc(NC(=O)Nc3ccccc3)ccc2O[C@H]1CN(C)Cc1ccc(-c2ccccc2)cc1`, the cytotoxicity call is “inactive”. As for `COc1ccc(NC(=O)Nc2ccc3c(c2)CC(=O)N([C@@H](C)CO)C[C@H](C)[C@@H](CN(C)C(=O)Nc2ccc(C(F)(F)F)cc2)O3)cc1`, the cytotoxicity call is “inactive”. Regarding `C=CC1=C(C)c2cc3[nH]c(cc4nc(cc5[nH]c(cc1n2)c(C)c5CCC(=O)O)C(CCC(=O)O)=C4C)c(C)c3C=C`, the cytotoxicity call is “inactive”.

As to `C[C@@H]1CN([C@@H](C)CO)C(=O)Cc2cc(NC(=O)Nc3ccc(C(F)(F)F)cc3)ccc2O[C@H]1CN(C)Cc1ccc(Oc2ccccc2)cc1`, the cytotoxicity call is “active”. To `COc1ccc2c3c(n(c2c1)C)[C@H](CO)N(CC1CCOCC1)C[C@]13CCN(CC1)C(=O)c1cnccn1` belongs “inactive”; to `O=C(CCCCCNC(=O)OCCCCO[C@H]1C[C@@H](c2ccc(C(F)(F)F)cc2)C=C(C(=O)N2CCN(Cc3ccccc3)CC2)O1)NO`, “inactive”; to `Cc1ccc(S(=O)(=O)Nc2ccc3c(c2)C(=O)N([C@@H](C)CO)C[C@H](C)[C@@H](CN(C)Cc2ccc(Oc4ccccc4)cc2)O3)cc1`, “inactive”. To `C[C@@H]1CCCCO[C@H](CN(C)Cc2ccccc2)[C@H](C)CN([C@@H](C)CO)C(=O)c2cc(NC(=O)Nc3cccc4ccccc34)ccc2O1` belongs “active”; to `Cc1ccc(S(=O)(=O)Nc2ccc3c(c2)C(=O)N([C@@H](C)CO)C[C@H](C)[C@@H](CN(C)Cc2ccc(C(F)(F)F)cc2)O3)cc1`, “inactive”. In the case of `Cc1ccc(S(=O)(=O)N(C)C[C@H]2Oc3ccc(NS(=O)(=O)c4ccc(F)cc4)cc3CC(=O)N([C@H](C)CO)C[C@H]2C)cc1`, the cytotoxicity call is “inactive”.
